Out of some 5,500 compounds screened, about 2,000 (36%) were called active. Roughly 18% stayed inconclusive and do not appear here. No stated cut-off is given here; in the data, active means normalized growth mostly below about 0.91 (no sharp cut-off); inconclusive means no clear call, values can overlap the other calls; inactive means mostly above about 0.92. Some of the results follow.
Test: chemical genetic growth profiling, strain panel (AID 1159580);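 further: tested at 20 µM; growth read once vehicle control cultures reached saturation at 30 °C; 1 = growth at the plate median or of vehicle wells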
Conditions: S. cerevisiae deletion strains, growth OD

Measured: normalized growth

O=S1OCC2C(CO1)C1(Cl)C(Cl)=C(Cl)C2(Cl)C1(Cl)Cl (centres undefined)
inactive: locus YAL013W, strain DEP1, stronger effect = lower value 0.973 | locus YAL021C, strain ccr4, stronger effect = lower value 0.982 | locus YAL026C, strain drs2, stronger effect = lower value 0.98 | locus YAL030W, strain snc1, stronger effect = lower value 0.993 | locus YBL061C, strain skt5, stronger effect = lower value 1 | locus YBR009C, strain hhf1, stronger effect = lower value 0.989 | locus YBR021W, strain FUR4, stronger effect = lower value 0.993 | locus YBR023C, strain chs3, stronger effect = lower value 0.987 | locus YBR171W, strain sec66, stronger effect = lower value 0.974 | locus YBR229C, strain ROT2, stronger effect = lower value 0.998 | locus YBR231C, strain swc5, stronger effect = lower value 0.992 | locus YBR279W, strain paf1, stronger effect = lower value 1 | locus YCL011C, strain gbp2, stronger effect = lower value 0.98 | locus YCL016C, strain dcc1, stronger effect = lower value 0.999 | locus YCL029C, strain bik1, stronger effect = lower value 0.972 | locus YCL061C, strain MRC1, stronger effect = lower value 0.983 | locus YCL069W, strain vba3, stronger effect = lower value 0.99 | locus YCR088W, strain abp1, stronger effect = lower value 0.98 | locus YDL005C, strain med2, stronger effect = lower value 1 | locus YDL035C, strain GPR1, stronger effect = lower value 0.983 | locus YDL040C, strain nat1, stronger effect = lower value 0.994 | locus YDL074C, strain BRE1, stronger effect = lower value 0.999 | locus YDL101C, strain DUN1, stronger effect = lower value 0.972 | locus YDL134C, strain PPH21, stronger effect = lower value 0.997 | locus YDL185W, strain tfp1, stronger effect = lower value 0.948 | locus YDL192W, strain arf1, stronger effect = lower value 0.98 | locus YDR001C, strain nth1, stronger effect = lower value 0.974 | locus YDR069C, strain doa4, stronger effect = lower value 0.973 | locus YDR101C, strain arx1, stronger effect = lower value 0.992 | locus YDR150W, strain NUM1, stronger effect = lower value 0.991 | locus YDR159W, strain sac3, stronger effect = lower value 0.893 | locus YDR162C, strain NBP2, stronger effect = lower value 0.946 | locus YDR195W, strain ref2 1.04 | locus YDR297W, strain sur2, stronger effect = lower value 0.983 | locus YDR318W, strain mcm21, stronger effect = lower value 0.973 | locus YDR334W, strain swr1, stronger effect = lower value 0.99 | locus YDR335W, strain msn5, stronger effect = lower value 0.995 | locus YDR388W, stronger effect = lower value 0.981 | locus YDR392W, strain spt3, stronger effect = lower value 0.823 | locus YDR502C, strain sam2, stronger effect = lower value 0.96 | locus YEL003W, strain gim4, stronger effect = lower value 0.931 | locus YEL037C, strain rad23, stronger effect = lower value 1 | locus YEL061C, strain CIN8 (second series), stronger effect = lower value 0.983 | locus YEL061C, strain CIN8, stronger effect = lower value 0.992 | locus YER015W, strain faa2, stronger effect = lower value 0.993 | locus YER016W, strain bim1, stronger effect = lower value 0.991 | locus YER110C, stronger effect = lower value 0.986 | locus YER111C, strain swi4, stronger effect = lower value 0.997 | locus YER155C, strain BEM2 (second series), stronger effect = lower value 0.988 | locus YER155C, strain BEM2, stronger effect = lower value 0.973 | locus YER167W, strain BCK2, stronger effect = lower value 0.966 | locus YFR010W, strain ubp6, stronger effect = lower value 0.984 | locus YGL078C, strain dbp3, stronger effect = lower value 0.968 | locus YGL086W, strain mad1, stronger effect = lower value 0.975 | locus YGL167C, strain pmr1, stronger effect = lower value 0.989 | locus YGL173C, strain kem1, stronger effect = lower value 0.992 | locus YGL227W, strain vid30, stronger effect = lower value 0.987 | locus YGL240W, strain doc1, stronger effect = lower value 0.988 | locus YGL248W, strain PDE1, stronger effect = lower value 1.01 | locus YGL253W, strain hxk2, stronger effect = lower value 0.987 | locus YGR078C, strain PAC10, stronger effect = lower value 0.97 | locus YGR135W, strain pre9, stronger effect = lower value 0.978 | locus YGR229C, strain SMI1, stronger effect = lower value 0.992 | locus YGR252W, strain gcn5, stronger effect = lower value 0.984 | locus YHR013C, strain ard1, stronger effect = lower value 0.862 | locus YHR027C, strain rpn1, stronger effect = lower value 0.996 | locus YHR030C, strain SLT2, stronger effect = lower value 0.979 | locus YHR079C, strain IRE1 (second series), stronger effect = lower value 0.977 | locus YHR094C, strain hxt1, stronger effect = lower value 0.971 | locus YHR129C, strain ARP1, stronger effect = lower value 1.01 | locus YHR142W, strain chs7, stronger effect = lower value 0.971 | locus YHR200W, strain rpn10, stronger effect = lower value 0.972 | locus YIL066C, strain RNR3, stronger effect = lower value 0.966 | locus YIL073C, strain SPO22, stronger effect = lower value 0.887 | locus YIL125W, strain kgd1, stronger effect = lower value 0.982 | locus YIR030C, strain dcg1, stronger effect = lower value 0.98 | locus YJL092W, strain hpr5, stronger effect = lower value 0.987 | locus YJL095W, strain BCK1 (second series), stronger effect = lower value 1.01 | locus YJL095W, strain BCK1, stronger effect = lower value 0.999 | locus YJL115W, strain asf1, stronger effect = lower value 0.977 | locus YJL129C, strain trk1, stronger effect = lower value 0.888 | locus YJL134W, strain LCB3, stronger effect = lower value 0.966 | locus YJL154C, strain vps35, stronger effect = lower value 0.983 | locus YJL164C, strain tpk1, stronger effect = lower value 0.942 | locus YJL168C, strain set2, stronger effect = lower value 0.974 | locus YJL187C, strain SWE1 (second series), stronger effect = lower value 0.979 | locus YJL187C, strain SWE1, stronger effect = lower value 0.995
active: locus YDR137W, strain rgp1, stronger effect = lower value 1.17 [resistant] | locus YJL166W, strain qcr8, stronger effect = lower value 0.875

Source: PubChem BioAssay AID1159580 (chemical genetic matrix, 2015)
